About 2,000 (36%) of roughly 5,500 compounds were called active. Another 18% or so got no clear call; they are omitted. Cut-off read from the data, not from the text of the source: active = normalized growth mostly below about 0.91 (no sharp cut-off); inconclusive = no clear call, values can overlap the other calls; inactive = mostly above about 0.92. This is one part of the list.
Assay: chemical genetic growth profiling, strain panel (AID 1159580);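 note: tested at 20 µM; growth read once vehicle control cultures reached saturation at 30 °C; 1 = growth at the plate median or of vehicle wells; lower values mean less growth of the strain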
Details: growth OD

Measured: normalized growth

OC[C@@H](O)[C@@H](O[C@@H]1O[C@H](CO)[C@@H](O)[C@H](O)[C@H]1O)[C@H](O)[C@@H](O)CO
inactive: S. cerevisiae deletion strains, locus YJR075W, strain HOC1, stronger effect = lower value 1.01 | S. cerevisiae deletion strains, locus YKL009W, strain mrt4, stronger effect = lower value 1.02 | S. cerevisiae deletion strains, locus YKL068W, stronger effect = lower value 0.999 | S. cerevisiae deletion strains, locus YKL085W, strain MDH1 (second series), stronger effect = lower value 0.998 | S. cerevisiae deletion strains, locus YKL085W, strain MDH1, stronger effect = lower value 0.998 | S. cerevisiae deletion strains, locus YKL160W, strain elf1, stronger effect = lower value 1.02 | S. cerevisiae deletion strains, locus YKL190W, strain CNB1, stronger effect = lower value 1 | S. cerevisiae deletion strains, locus YKR001C, strain vps1, stronger effect = lower value 1.02 | S. cerevisiae deletion strains, locus YKR026C, strain gcn3, stronger effect = lower value 0.991 | S. cerevisiae deletion strains, locus YKR091W, strain srl3, stronger effect = lower value 0.996 | S. cerevisiae deletion strains, locus YLL001W, strain dnm1, stronger effect = lower value 1.01 | S. cerevisiae deletion strains, locus YLL026W, stronger effect = lower value 0.994 | S. cerevisiae deletion strains, locus YLL041C, strain sdh2, stronger effect = lower value 0.989 | S. cerevisiae deletion strains, locus YLR027C, strain aat2, stronger effect = lower value 0.997 | S. cerevisiae deletion strains, locus YLR039C, strain RIC1, stronger effect = lower value 1.06 | S. cerevisiae deletion strains, locus YLR058C, strain SHM2, stronger effect = lower value 1.01 | S. cerevisiae deletion strains, locus YLR102C, strain apc9, stronger effect = lower value 1.01 | S. cerevisiae deletion strains, locus YLR113W, strain HOG1, stronger effect = lower value 0.99 | S. cerevisiae deletion strains, locus YLR221C, strain rsa3, stronger effect = lower value 1.04 | S. cerevisiae deletion strains, locus YLR258W, strain gsy2, stronger effect = lower value 1 | S. cerevisiae deletion strains, locus YLR262C, strain YPT6 (second series), stronger effect = lower value 1.01 | S. cerevisiae deletion strains, locus YLR262C, strain YPT6, stronger effect = lower value 1.05 | S. cerevisiae deletion strains, locus YLR268W, strain sec22, stronger effect = lower value 0.999 | S. cerevisiae deletion strains, locus YLR320W, strain mms22, stronger effect = lower value 1.04 | S. cerevisiae deletion strains, locus YLR330W, strain CHS5, stronger effect = lower value 1.01 | S. cerevisiae deletion strains, locus YLR342W, strain FKS1 (second series), stronger effect = lower value 1.12 | S. cerevisiae deletion strains, locus YLR342W, strain FKS1, stronger effect = lower value 0.974 | S. cerevisiae deletion strains, locus YLR357W, strain rsc2, stronger effect = lower value 0.958 | S. cerevisiae deletion strains, locus YLR370C, strain arc18, stronger effect = lower value 0.996 | S. cerevisiae deletion strains, locus YLR371W, strain rom2, stronger effect = lower value 1.01 | S. cerevisiae deletion strains, locus YLR384C, strain iki3, stronger effect = lower value 0.999 | S. cerevisiae deletion strains, locus YLR418C, strain cdc73, stronger effect = lower value 0.974 | S. cerevisiae deletion strains, locus YML016C, strain PPZ1, stronger effect = lower value 1.01 | S. cerevisiae deletion strains, locus YML032C, strain rad52, stronger effect = lower value 1.05 | S. cerevisiae deletion strains, locus YML120C, strain ndi1, stronger effect = lower value 0.985 | S. cerevisiae deletion strains, locus YML124C, strain tub3, stronger effect = lower value 1.01 | S. cerevisiae deletion strains, locus YMR058W, strain fet3, stronger effect = lower value 0.99 | S. cerevisiae deletion strains, locus YMR078C, strain ctf18, stronger effect = lower value 1.02 | S. cerevisiae deletion strains, locus YMR125W, strain sto1, stronger effect = lower value 0.938 | S. cerevisiae deletion strains, locus YMR129W, stronger effect = lower value 0.992 | S. cerevisiae deletion strains, locus YMR205C, strain PFK2, stronger effect = lower value 1.03 | S. cerevisiae deletion strains, locus YMR223W, strain ubp8, stronger effect = lower value 1.06 | S. cerevisiae deletion strains, locus YMR231W, strain pep5, stronger effect = lower value 0.983 | S. cerevisiae deletion strains, locus YMR263W, strain SAP30, stronger effect = lower value 1.02 | S. cerevisiae deletion strains, locus YMR307W, strain GAS1, stronger effect = lower value 1.1 | S. cerevisiae deletion strains, locus YNL067W, strain RPL9B, stronger effect = lower value 0.998 | S. cerevisiae deletion strains, locus YNL071W, strain lat1, stronger effect = lower value 0.986 | S. cerevisiae deletion strains, locus YNL128W, strain TEP1, stronger effect = lower value 0.985 | S. cerevisiae deletion strains, locus YNL153C, strain GIM3, stronger effect = lower value 1 | S. cerevisiae deletion strains, locus YNL183C, strain NPR1, stronger effect = lower value 0.982 | S. cerevisiae deletion strains, locus YNL209W, strain ssb2, stronger effect = lower value 0.999 | S. cerevisiae deletion strains, locus YNL233W, strain BNI4, stronger effect = lower value 1.02 | S. cerevisiae deletion strains, locus YNL248C, strain rpa49, stronger effect = lower value 0.976 | S. cerevisiae deletion strains, locus YNL250W, strain rad50, stronger effect = lower value 1.02 | S. cerevisiae deletion strains, locus YNL271C, strain bni1, stronger effect = lower value 1.03 | S. cerevisiae deletion strains, locus YNL298W, strain CLA4, stronger effect = lower value 1.02 | S. cerevisiae deletion strains, locus YNL307C, strain MCK1, stronger effect = lower value 1.03 | S. cerevisiae deletion strains, locus YNL322C, strain KRE1 (second series), stronger effect = lower value 0.991 | S. cerevisiae deletion strains, locus YNL322C, strain KRE1, stronger effect = lower value 1.01 | S. cerevisiae deletion strains, locus YNR049C, strain mso1, stronger effect = lower value 0.993 | S. cerevisiae deletion strains, locus YNR052C, strain pop2, stronger effect = lower value 1.01 | S. cerevisiae deletion strains, locus YOL006C, strain TOP1, stronger effect = lower value 1.07 | S. cerevisiae deletion strains, locus YOL012C, strain htz1 1.19 | S. cerevisiae deletion strains, locus YOL147C, strain pex11, stronger effect = lower value 1.01 | S. cerevisiae deletion strains, locus YOR001W, strain rrp6, stronger effect = lower value 0.968 | S. cerevisiae deletion strains, locus YOR061W, strain CKA2, stronger effect = lower value 1.02 | S. cerevisiae deletion strains, locus YOR069W, strain VPS5, stronger effect = lower value 1.01 | S. cerevisiae deletion strains, locus YOR070C, strain gyp1, stronger effect = lower value 0.994 | S. cerevisiae deletion strains, locus YOR080W, strain dia2, stronger effect = lower value 0.995 | S. cerevisiae deletion strains, locus YOR083W, strain WHI5, stronger effect = lower value 1.03 | S. cerevisiae deletion strains, locus YOR106W, strain vam3, stronger effect = lower value 0.998 | S. cerevisiae deletion strains, locus YOR136W, strain idh2, stronger effect = lower value 1.02 | S. cerevisiae deletion strains, locus YOR144C, strain elg1, stronger effect = lower value 1 | S. cerevisiae deletion strains, locus YOR184W, strain ser1, stronger effect = lower value 1.08 | S. cerevisiae deletion strains, locus YOR231W, strain MKK1, stronger effect = lower value 1 | S. cerevisiae deletion strains, locus YOR265W, strain rbl2, stronger effect = lower value 1 | S. cerevisiae deletion strains, locus YOR270C, strain vph1, stronger effect = lower value 0.956 | S. cerevisiae deletion strains, locus YOR290C, strain snf2, stronger effect = lower value 1 | S. cerevisiae deletion strains, locus YOR316C, strain cot1, stronger effect = lower value 1.01 | S. cerevisiae deletion strains, locus YPL051W, strain arl3, stronger effect = lower value 1.02 | S. cerevisiae deletion strains, locus YPL055C, strain LGE1, stronger effect = lower value 0.991 | S. cerevisiae deletion strains, locus YPL078C, strain atp4, stronger effect = lower value 1 | S. cerevisiae deletion strains, locus YPL106C, strain sse1, stronger effect = lower value 1.01 | S. cerevisiae deletion strains, locus YPL240C, strain hsp82, stronger effect = lower value 0.997 | S. cerevisiae deletion strains, locus YPL241C, strain CIN2, stronger effect = lower value 1.01 | S. cerevisiae deletion strains, locus YPL256C, strain CLN2, stronger effect = lower value 0.985 | S. cerevisiae deletion strains, locus YPR119W, strain clb2, stronger effect = lower value 1 | S. cerevisiae deletion strains, locus YPR141C, strain kar3, stronger effect = lower value 1.02 | S. cerevisiae deletion strains, locus YPR163C, strain tif3, stronger effect = lower value 1.01 | S. cerevisiae deletion strains, locus YPR167C, strain met16, stronger effect = lower value 1 | S. cerevisiae deletion strains, strain wtn01, stronger effect = lower value 0.992 | S. cerevisiae strains, strain wild type, stronger effect = lower value 1.02
